Experimental data reported in PubChem BioAssay (NCI).
The panel holds about 83,000 compounds, 20% with a hit somewhere; the sample as a whole holds those more often.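 How to read the values: 0–100, growth inhibition (40 = 60% inhibited); 0, no net growth; -100 to 0, cell death (-40 = 40% of starting cells died; -100 = all dead).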 A number with no mark means an inactive call. Activity calls are given as the source filed them. Rule for the calls: active = growth percent below 10; inactive = the rest.

Assays:
Assay in all cases: NCI-60 one-dose screen, 48 h (100 = growth as untreated, 0 = no growth, -100 = all killed)
Conditions in all cases: 10 µM unless noted
HCT-15 colon = tested on: HCT-15 colon
HT29 colon = tested on: HT29 colon
SNB-75 CNS = tested on: SNB-75 CNS
SNB-19 CNS = tested on: SNB-19 CNS
U251 CNS = tested on: U251 CNS
PC-3 prostate = tested on: PC-3 prostate
SK-MEL-5 melanoma = tested on: SK-MEL-5 melanoma
UACC-62 melanoma = tested on: UACC-62 melanoma
SK-MEL-28 melanoma = tested on: SK-MEL-28 melanoma
SK-MEL-2 melanoma = tested on: SK-MEL-2 melanoma
EKVX NSCLC = tested on: EKVX NSCLC
SN12C renal = tested on: SN12C renal
UO-31 renal = tested on: UO-31 renal
TK-10 renal = tested on: TK-10 renal
ACHN renal = tested on: ACHN renal
CAKI-1 renal = tested on: CAKI-1 renal
A498 renal = tested on: A498 renal
CCRF-CEM leukemia = tested on: CCRF-CEM leukemia
MOLT-4 leukemia = tested on: MOLT-4 leukemia

| SMILES | growth (HCT-15 colon) | growth (HT29 colon) | growth (SNB-75 CNS) | growth (SNB-19 CNS) | growth (U251 CNS) | growth (PC-3 prostate) | growth (SK-MEL-5 melanoma) | growth (UACC-62 melanoma) | growth (SK-MEL-28 melanoma) | growth (SK-MEL-2 melanoma) | growth (EKVX NSCLC) | growth (SN12C renal) | growth (UO-31 renal) | growth (TK-10 renal) | growth (ACHN renal) | growth (CAKI-1 renal) | growth (A498 renal) | growth (CCRF-CEM leukemia) | growth (MOLT-4 leukemia) |
| --- | --- | --- | --- | --- | --- | --- | --- | --- | --- | --- | --- | --- | --- | --- | --- | --- | --- | --- | --- |
| O=C(O)c1cccc2c1-c1ccc(Cl)cc1C2 | 102% | 109% | 88.2% | 105% | 108% | 108% | 103% | 102% | 108% | 102% | 110% | 105% | 89.7% | 103% | 107% | 86.5% | 96.8% | 99.5% | 89.9% |
| COC1=C(Br)C(=O)C(OC)=C(Br)C1=O | 96.1% | 106% | 103% | 95.8% | 104% | 107% | 99.4% | 91.2% | 117% | 119% | 105% | 95.2% | 93.3% | 95.7% | 104% | 98.9% | 128% | -12.3% (active) | 26.4% |
| NC1=NN(c2ccccc2)C(=O)/C1=C/c1ccc(Cl)cc1 | 99.4% | 102% | 105% | 96.9% | 98.1% | 82.8% | 101% | 81.2% | 95% | 96.2% | 96% | 94.6% | 78.3% | 91.2% | 93.9% | 97% | 99.7% | 101% | 102% |
| N=C(N)N=Nc1ccc(O)cc1 | 45.9% [100 µM] | 31.9% [100 µM] | 56.3% [100 µM] | 56.8% [100 µM] | 40.5% [100 µM] | 38.1% [100 µM] | 85.9% [100 µM] | 86.6% [100 µM] | 104% [100 µM] | 105% [100 µM] | 96% [100 µM] | 104% [100 µM] | 81.9% [100 µM] | 124% [100 µM] | 20.8% [100 µM] | 53.4% [100 µM] | 126% [100 µM] | 91.2% [100 µM] | 88.4% [100 µM] |
| Nc1ccccc1NC(=O)c1ccc(CN2CCC/C(=C\c3ccccn3)C2=O)cc1 | 16.5% | 13.8% | 15.5% | 38.1% | 23.9% | 44% | -15.6% (active) | -23.6% (active) | 16.3% | 27% | 33.2% | 48.2% | 25.4% | 14.2% | 20.6% | 17.7% | 7.96% (active) | 16.7% | 7.84% (active) |
| O=c1[nH]ncc(Br)c1Br | 15.7% | -35.1% (active) | 79.8% | 72.4% | 30.9% | 65.7% | 69.4% | 87.3% | 14.7% | 45.1% | 78.8% | 63.6% | 52% | 65.8% | 87.3% | 86.4% | 108% | 27.6% | 35.4% |
| Cc1csc(Nc2nc(-c3ccc(Cl)cc3)nc(C(Cl)(Cl)Cl)n2)n1 | 84.1% | 63.1% | 89.4% | 72.9% | 72.8% | 74.1% | 93.1% | 83.2% | 92% | 112% | 76.6% | 94.1% | 84.8% | 100% | 49.5% | 78.1% | 85.2% | 90% | 84.4% |
| Cc1ccc(/C=C(\C#N)c2cc3ccccc3n2C)cc1 | 10.3% | 17.1% | 19.4% | 29.3% | 30.9% | 36.1% | 23% | 20% | 65.4% | 75.7% | 48.4% | 39.5% | 56.8% | 99.3% | 42.9% | 34.4% | 10.4% | 13.9% | 21.6% |
